tim23-1 inh – inhibits growth of tim23-1 mutant yeast. 330,000 tested, 1.3% active. inhibition, % at 20 µM. AID 463212. S. cerevisiae tim23-1 growth, BacTiter-Glo luminescence, 24 h;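 active means growth inhibition of the mutant yeast at or above 50%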;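 further: temperature-sensitive mutant grown at 25 °C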
tim10-1 inh – inhibits growth of tim10-1 mutant yeast; S. cerevisiae tim10-1 ts strain growth, BacTiter-Glo, 24 h; 330,000 tested, 2.2% active; inhibition, % at 20 µM;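 active means inhibition of at least 40%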;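 further: mutant grown at 25 °C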
TIM10 inh – inhibits growth of TIM10 yeast strain | AID 463195 | 330,000 tested, 1.4% active | S. cerevisiae TIM10 strain growth, BacTiter-Glo luminescence, 24 h | inhibition, % at 10 µM;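 active means inhibition of 40% or more at the single tested concentration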;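 further: wild-type TIM10 isogenic control strain grown at permissive 25 °C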
PfHsp90 yeast 2 – reduces growth (ATP signal) of yeast expressing P. falciparum Hsp90 | inhibition, % at 9.4 µM | S. cerevisiae expressing PfHsp90, BacTiter-Glo ATP, 48 h; yeast lacking PDR1 and PDR3 efflux regulators | 310,000 tested, 0.32% active;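 active means every replicate shows inhibition above about 80%, whatever the replicate mean, limit read from the data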
Beta2AR agonist – agonists of human beta-2 adrenergic receptor inducing internalization | P07550 | Am2.2-beta2AR cells, FAP receptor internalization, flow cytometry | response, % (test concentration not listed) | 340,000 tested, 0.43% active;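 active means response above a set limit, near 3 SD of response in nonfluorescent compounds, cut at about 42% in these data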
Target sequence (P07550 whole entry, looked up): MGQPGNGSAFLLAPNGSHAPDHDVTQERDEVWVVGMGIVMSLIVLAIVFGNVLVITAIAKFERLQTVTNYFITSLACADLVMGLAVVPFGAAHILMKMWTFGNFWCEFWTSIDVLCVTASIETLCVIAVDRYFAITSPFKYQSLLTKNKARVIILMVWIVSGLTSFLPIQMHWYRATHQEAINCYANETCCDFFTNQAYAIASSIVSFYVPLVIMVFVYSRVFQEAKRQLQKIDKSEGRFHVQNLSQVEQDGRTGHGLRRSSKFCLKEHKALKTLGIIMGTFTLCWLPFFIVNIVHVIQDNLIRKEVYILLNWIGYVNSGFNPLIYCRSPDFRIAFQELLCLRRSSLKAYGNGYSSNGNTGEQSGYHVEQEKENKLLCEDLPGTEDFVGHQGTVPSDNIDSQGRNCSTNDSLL
tim10-1 conf – confirmation of tim10-1 mutant yeast growth inhibitors; inhibition, % at 20 µM; shares compounds with tim10-1 inh; S. cerevisiae tim10-1 ts strain growth, BacTiter-Glo, 24 h; AID 463213; 7,400 tested, 56% active;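 active means inhibition of yeast growth at or above a set limit in either of two repeat tests at 20 µM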;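 further: tim10-1 mutant grown at permissive 25 °C to find synthetic lethal compounds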
A number is an active result; i = inactive; nt = not tested or not shown. Compounds with a hit are over-represented: about 3.8% of the library has one in this group of screens.

SMILES	tim23-1 inh	tim10-1 inh	TIM10 inh	PfHsp90 yeast 2	Beta2AR agonist	tim10-1 conf
O=C1C=C(C2OC(CO)C(O)C2O)C(=O)N1 (stereo not given)	nt	nt	nt	i	i	nt
O=C(Nc1ccccc1C(=O)Nc1ccccc1C(=O)O)c1ccccc1	i	46.6	i	i	i	i
CC[N+]1(C)CCC(O)(c2ccc(OC)cc2)C(C(=O)c2ccc(OC)cc2)C1 (stereo not given)	nt	nt	nt	i	i	nt
COc1ccc(OC)c(S(=O)(=O)N2C(C)CCCC2C)c1 (stereo not given)	i	42	i	i	i	i
Cc1cc(S(=O)(=O)N2CCN(c3ccccc3F)CC2)ccc1-n1cnnn1	i	i	i	i	i	nt
COc1cc(/C=C(\C#N)C(=O)NCc2cccs2)ccc1O	i	42.3	i	i	i	i
CNC(=O)c1cc2cccc(OC)c2oc1=O	i	i	i	i	i	nt
CCOc1cc(/C=C2\C(=O)ON=C2c2ccccc2)cc(Br)c1O	i	45	i	i	i	30
CN(C)c1ccc(/C=C/C(=O)c2ccccc2O)cc1	i	i	i	i	i	nt
Cc1cc(C)cc(NC(=O)c2cc(S(=O)(=O)NCc3ccco3)ccc2F)c1	i	46.0	i	i	i	40.1
Cc1csc(NC(=O)c2ccc(C)c(S(=O)(=O)N3CCOCC3)c2)n1	i	41	i	nt	nt	i
O=[N+]([O-])c1ccc(Cl)c2c1C1C=CCC1C(c1ccccn1)N2 (stereo not given)	i	i	i	i	i	nt
COC(=O)Nc1ccc2c(c1)N(C(=O)CCN(C)C)c1ccccc1CC2	i	i	i	i	i	nt
CCOC(=O)/C(C#N)=C1/C(=O)N(Cc2ccccc2)c2ccccc21	i	49	i	i	i	i
N#Cc1ccc(Cn2ccnc2C(=O)Nc2ccccc2)cc1	i	57	i	i	nt	i
c1ccc2c(c1)OC(CCCN1CCCCC1)c1ccccc1S2 (stereo not given)	i	i	i	i	i	nt
Nc1sc(-c2ccccc2)c(Cc2ccccc2)c1C(=O)O	i	53.2	i	i	i	34.8
CN(Cc1ccccc1)Cc1nc2c(c(=O)n(C)c(=O)n2C)n1Cc1ccc(Cl)cc1	i	40.3	i	i	i	i
Cc1cccc2c(N=O)c(O)n(CCc3ccccc3)c12	i	41	i	i	i	i
COc1ccccc1C1=Nn2c(nnc2C2CCCCC2)SC1	i	43.6	i	i	i	i
Cc1cccc(OCC(=O)Nc2nccs2)c1C	i	42.4	i	i	i	i
OC(COc1ccc2ccccc2c1Br)Cn1cnc(-c2ccccc2)c1 (stereo not given)	i	43	i	i	i	44
CN(C)c1ccc2c(c1[N+](=O)[O-])Cc1ccccc1-2	nt	nt	nt	i	i	nt
OC1(C#CCN2CCCC2)CCCCC1	i	i	i	i	i	nt
CN(C)CCCNC(=O)C[C@H]1C[C@H](C(=O)N2CCOCC2)[C@@]2(C)c3[nH]c4cc(-c5ccco5)ccc4c3CCN2C1=O	i	i	i	i	i	nt
SMILES	tim23-1 inh	tim10-1 inh	TIM10 inh	PfHsp90 yeast 2	Beta2AR agonist	tim10-1 conf
CCC(=O)Nn1cnc2c(c1=O)C1(CCCCC1)Cc1ccccc1-2	i	50.1	i	i	i	36.8
O=C(COC(=O)C1CC2C=CC1C2)Nc1cccc(S(=O)(=O)N2CCCCC2)c1 (stereo not given)	i	i	i	i	i	nt
CCN(CC)C(=O)c1sc(NC(=O)c2cccs2)c(C#N)c1C	i	43.8	i	i	i	i
O=C1NC(=O)/C(=C/c2cccc3ccccc23)S1	i	47.0	i	i	i	34.6
Cc1ccc2c(c1)c(/C=C/c1cc[n+](C)cc1)c(C)n2C	i	i	i	i	nt	nt
Oc1ccc(/C=N/Nc2ncc(Cl)cc2Cl)cc1	i	45	i	i	i	i
COc1ccc(-n2ncc3c2CC(C)(C)CC3NC(=O)c2oc(C)cc2C)cc1 (stereo not given)	i	44	i	i	i	i
CCCn1c(C2CCCN2c2nc(-c3cccc(Br)c3)cs2)nc2ccccc21 (stereo not given)	i	i	i	i	i	nt
CCCCNS(=O)(=O)c1ccc(Br)cc1N1CCC[C@H]1CO	i	i	i	i	i	nt
Cc1nc(SCc2cccc(F)c2)c2oc3ccccc3c2n1	i	i	i	i	i	nt
Oc1ccc(C=NNc2ccccn2)c(O)c1	nt	nt	nt	i	i	nt
O=C1C(c2ccc(F)cc2)N(Cc2ccc3c(c2)OCO3)C(=O)CN1C1CCCCC1 (stereo not given)	i	40	i	i	i	i
N#CC1(NC(=O)COC(=O)C2CCN(S(=O)(=O)c3ccc4c(c3)OCCO4)CC2)CCCCC1	nt	nt	nt	i	i	nt
CCOC(=O)/C(C#N)=C/c1ccc(OC)c(OC)c1	i	i	i	i	i	nt
O=C(NCCOc1nc(N2CCCCC2)nc(N2CCCCC2)n1)Nc1ccccc1	i	i	i	i	i	nt
O=C1NN=C(c2ccccc2)C1Cc1ccccc1 (stereo not given)	nt	nt	nt	i	i	nt
COc1ccc2[nH]c(C(=O)O)c(NS(=O)(=O)c3ccc(C)cc3C)c2c1	i	i	i	i	i	nt
CC1(C)CC(=NNC(=O)c2n[nH]c3c2CCC3)CC(C)(C)N1	i	i	i	i	i	nt
Cn1cccc1Cc1nnc(SCC(=O)Nc2ccc(F)cc2)n1CCc1ccccc1	i	41.9	i	i	i	i
O=C(Nc1ccc(F)cc1)c1cccnn1	i	i	i	i	i	nt
NNc1nc(Nc2ccccc2)nc(Nc2ccccc2)n1	i	51	i	i	i	42
Cc1cc(Br)ccc1NC(=O)C1CCN(S(=O)(=O)c2cnc[nH]2)CC1	i	i	i	i	i	nt
CC(C)c1cc(C(=O)Nc2cccc(Cl)c2)no1	i	i	i	i	i	nt
O=C(c1cc(COc2ccc(F)cc2Cl)on1)N1CCCC(OCc2cccnc2)C1 (stereo not given)	i	44	i	i	i	i
Cc1c(C(=O)N2CCN(Cc3ccc4c(c3)OCO4)CC2)sc2ncnc(N3CCN(c4ccccc4F)CC3)c12	i	41.4	i	i	i	i
Nc1ccccc1C(=O)C[C@H](N)C(=O)O	nt	nt	nt	i	i	nt
O=S(=O)(c1ccc(N2CCC(c3ccc(Cl)cc3)=N2)cc1)N(CCO)CCO	i	55.1	i	i	i	48.0
Cc1nn(-c2ccccc2)c2c1c(C)c(CCC(=O)N1CCOCC1)c(=O)n2C	i	40.7	i	i	i	i
CCOC(=O)/C=C/C(=O)Nc1ccccc1C(=O)NC1CCCCC1	i	46.3	i	i	i	i
